BAZ2B inh: inhibitors of human BAZ2B bromodomain; Q9UIF8; AlphaScreen BAZ2B-H3K14Ac peptide displacement; Potency, µM (titrated, usually from 114 µM), inactives show at the top dose activity change, negative = inhibition, most hits filed as inhibitors; 360,000 tested, 4.4% active; also: potency is read from the fitted curve at half-maximal effect; % is scaled to controls: 0 for no effect and ±100 for the full control effect; nearly all actives have a fitted effect of over 60% in size
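BAZ2B 50 nM plus b-H3(5-23)K14Ac 50 nM, PBS pH 7.4/0.01% Tween-20, 30 min RT; compound added (max 110 uM), 30 min RT; streptavidin donor/Ni-chelate acceptor beads 10 ug/mL final, 20 min dark; AlphaScreen read.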
Six1-Eya2 inh: blocks human Six1 binding to Eya2; AID 651725; Q15475+O00167; activity change, % (concentration not given with the values); 360,000 tested, 0.56% active; AlphaScreen GST-Six1/His-Eya2 binding, biochemical; active compounds read low; in the data active = activity change below about -65%; inconclusive = mostly about -30% to -63%; also: % is scaled to controls: 0 for no effect and ±100 for the full control effect
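AlphaScreen with GST-Six1 and His-Eya2 (5X mix: 250 nM and 500 nM), glutathione donor and nickel acceptor beads; buffer 50 mM Tris pH 8.0, 300 mM NaCl, 1 mM TCEP; 1 h at 37 C in the dark.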
HP1b chromo inh: HP1-beta chromodomain-methylated histone interaction inhibition. P83916. AlphaScreen HP1-beta / biotin-H3K9me3 peptide binding. Potency, µM (highest dose often 114 µM), inactives show at the top dose activity change, negative = inhibition, most hits filed as inhibitors. 390,000 tested, 0.56% active; also: potency is read from the fitted curve at half-maximal effect; nearly all actives have a fitted effect of over 70% in size
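Compound inhibition of the preformed complex between 50 nM HP1-beta and 50 nM biotinylated H3K9me3 peptide was read by AlphaScreen. Buffer was PBS pH 7.4 with 0.01% Tween-20. Incubations ran 30 min at room temperature, with 10 ug/mL donor/acceptor beads.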
JMJD2A Tudor inh: inhibitors of human JMJD2A Tudor domain. O75164. AlphaScreen JMJD2A-Tudor / H3K4me3 peptide binding. Potency, µM (doses to about 114 µM), inactives show at the highest dose activity change, negative = inhibition, hits mostly inhibitors. 390,000 tested, 4.4% active. AID 504339; also: potency is read from the fitted curve at half-maximal effect; % is scaled to controls: 0 for no effect and ±100 for the full control effect; nearly all actives have a fitted effect of over 50% in size
CtBP-E1A blk: inhibitors of CtBP/E1A interaction; AlphaScreen GST-E1A/His-CtBP binding, 1536-well; active compounds read low; activity change, % (test concentration not listed); 340,000 tested, 0.49% active; AID 651724; in the data active = activity change below about -65%; inconclusive = mostly about -30% to -63%; also: % is scaled to controls: 0 for no effect and ±100 for the full control effect
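Homogeneous bead-based format: GST-tagged E1A captured on glutathione donor beads, His-tagged CtBP on nickel acceptor beads; compounds precede bead addition by 2 h at 37 °C.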
G9a inh: inhibitors of human histone lysine methyltransferase G9a. Q96KQ7. G9a H3K9 monomethylation, AlphaScreen, 2 h. Potency, µM (top dose mostly 102 µM), inactives show top-dose activity, negative = inhibition, usual class: inhibitors. 350,000 tested, 8.8% active. AID 504332; also: potency is read from the fitted curve at half-maximal effect; % is scaled to controls: 0 for no effect and ±100 for the full control effect; nearly all actives have a fitted effect of over 75% in size
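Quantitative HTS format: methyltransferase activity on a biotin-tagged H3K9 peptide is measured by AlphaScreen, using a rabbit anti-monomethyl-H3K9 antibody with streptavidin donor and anti-IgG acceptor beads. Final levels are 20 nM enzyme, 500 nM peptide, 20 uM SAM; 2 h RT.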
The depositor's hits bear a star; [ ] = dose if it differs, or a comment. An excerpt weighted towards active compounds, which were near 10% of everything screened. Unless noted, calls follow the shape of the dose curve; as a rule, active = well fitted inhibition curve with a large enough effect; inconclusive = small, poorly fitted or top-dose-only effect; inactive = no such curve, though single readings can be large or run the other way.

COc1cc(OC)c(C2CC(=O)N3CN(c4ccccc4)CSC3=C2C#N)cc1OC (stereo not drawn) was read as BAZ2B inh 25µM*, Six1-Eya2 inh -7, HP1b chromo inh inconclusive, JMJD2A Tudor inh 5.6µM*, CtBP-E1A blk -1 and G9a inh 3.2µM*.
For CSc1ccc(/C=N/N2CCN(Cc3ccccc3)CC2)cc1 the results were BAZ2B inh 13µM*, Six1-Eya2 inh inconclusive, HP1b chromo inh 45µM*, JMJD2A Tudor inh 45µM* and CtBP-E1A blk inconclusive.
Screening CC(C)Oc1ccc(OCCn2c(=S)[nH]c3c(N)ncnc32)cc1 returned BAZ2B inh -34%, Six1-Eya2 inh -1, HP1b chromo inh inconclusive, JMJD2A Tudor inh 5.6µM* and G9a inh 2.5µM*.
Screening CCOC(=O)c1c(NC(=O)c2ccccc2)sc2c1CCc1ccccc1-2 returned BAZ2B inh 1%, Six1-Eya2 inh 44, HP1b chromo inh 24%, JMJD2A Tudor inh 44%, CtBP-E1A blk 12 and G9a inh inconclusive.
COc1ccc(CCNC(=O)C2CC2)cc1OC was read as Six1-Eya2 inh -2, HP1b chromo inh 14%, JMJD2A Tudor inh 1%, CtBP-E1A blk 0 and G9a inh inconclusive.
For O=C(CSc1nc2cc(Cl)c(Cl)cc2[nH]1)c1ccc2c(c1)OCO2 the results were BAZ2B inh 13%, Six1-Eya2 inh 0, HP1b chromo inh 26%, JMJD2A Tudor inh -7%, CtBP-E1A blk 6 and G9a inh 11µM*.
Screening CCOC(=O)COn1c(=O)c(=O)n(O)c2ccccc21 returned BAZ2B inh -5%, Six1-Eya2 inh -1, HP1b chromo inh 5%, JMJD2A Tudor inh 50µM*, CtBP-E1A blk 12 and G9a inh 45µM*.
CC(C(=O)Nc1ccccc1)n1nnc2sc3c(c2c1=O)CCCC3 (stereo not drawn) was read as BAZ2B inh -16%, HP1b chromo inh 2%, JMJD2A Tudor inh -31% and G9a inh 16µM*.
NC(=O)c1cc([N+](=O)[O-])c(Cl)cc1NCc1ccncc1 was read as BAZ2B inh 0%, Six1-Eya2 inh -8, HP1b chromo inh 23%, JMJD2A Tudor inh -25%, CtBP-E1A blk -6 and G9a inh 22%[2.33 µM].
For Clc1cccc(CN2CCN(c3ncccn3)CC2)c1Cl the results were BAZ2B inh inconclusive, Six1-Eya2 inh -2, HP1b chromo inh inconclusive, JMJD2A Tudor inh 20µM* and CtBP-E1A blk 11.
CN(C)CCN(Cc1ccco1)C(=O)c1oc2ccccc2c1NC(=O)COc1ccccc1 was read as BAZ2B inh inconclusive, Six1-Eya2 inh -13, HP1b chromo inh inconclusive, JMJD2A Tudor inh 28µM*, CtBP-E1A blk -15 and G9a inh 45µM*.
For CCOc1ccccc1OCCOc1ccccc1CC the results were BAZ2B inh 192%, Six1-Eya2 inh 101, HP1b chromo inh 212%, JMJD2A Tudor inh 147%, CtBP-E1A blk 56 and G9a inh 152%[59 µM].
For O=C1/C(=C\c2ccc(Cl)c(Cl)c2)CN(C(=O)CCN2CCOCC2)C/C1=C/c1ccc(Cl)c(Cl)c1 the results were Six1-Eya2 inh 0, HP1b chromo inh -33%, JMJD2A Tudor inh 35µM* and CtBP-E1A blk -1.
For O=C(N=Nc1c(O)[nH]c2ccccc12)c1cccs1 the results were BAZ2B inh -24%, Six1-Eya2 inh -20, HP1b chromo inh 31%, JMJD2A Tudor inh -12%, CtBP-E1A blk inconclusive and G9a inh 79µM*.
CCOC(=O)c1ccc(C(=S)N2CCCC2)cc1 was read as BAZ2B inh -5%, Six1-Eya2 inh -7, HP1b chromo inh inconclusive, JMJD2A Tudor inh -15%, CtBP-E1A blk -8 and G9a inh 10µM*.
Cc1ccc(C(=O)Sc2cccccc2=O)cc1 was read as BAZ2B inh 40µM*, Six1-Eya2 inh -77*, HP1b chromo inh inconclusive, JMJD2A Tudor inh -29%, CtBP-E1A blk -89* and G9a inh 10µM*.
CCOc1ccc(NC(=O)c2c(NCc3cccs3)sc3c2CCCCC3)cc1 was read as BAZ2B inh inconclusive, HP1b chromo inh -5%, JMJD2A Tudor inh inconclusive and G9a inh 8.9µM*.
`O=C(Nc1ccc(-c2ccc([N+](=O)[O-])cc2)cc1)c1ccccc1F` gave BAZ2B inh -11%, Six1-Eya2 inh -13, HP1b chromo inh 22%, JMJD2A Tudor inh -6%, CtBP-E1A blk -1 and G9a inh 50µM*.
O=c1c2sc3ccccc3c2n(Cc2cccc(C(F)(F)F)c2)c(=O)n1-c1ccccc1 was read as BAZ2B inh 0%, HP1b chromo inh 15%, JMJD2A Tudor inh -10% and G9a inh -4%[59 µM].
O=C(CCC(=O)N/N=C/c1ccc(Br)s1)NCc1ccccc1 was read as BAZ2B inh 5%, Six1-Eya2 inh 1, HP1b chromo inh 32%, JMJD2A Tudor inh 1%, CtBP-E1A blk -19 and G9a inh 6%[59 µM].
For O=C(Cc1cccc2ccccc12)NC(=S)Nc1cccc(C(=O)O)c1 the results were BAZ2B inh inconclusive, Six1-Eya2 inh -6, HP1b chromo inh -16%, JMJD2A Tudor inh -23%, CtBP-E1A blk -3 and G9a inh 16µM*.
Screening Cc1ccc(NC(=O)CS(=O)(=O)c2cn(CC(=O)N3CCOCC3)c3ccccc23)cc1 returned Six1-Eya2 inh 8, HP1b chromo inh 29%, JMJD2A Tudor inh -1%, CtBP-E1A blk -3 and G9a inh -45%.
`O=C(NC(NC(=S)Nc1ccccc1Cl)C(Cl)(Cl)Cl)c1cccc(Cl)c1` (stereo not drawn) gave BAZ2B inh -29%, Six1-Eya2 inh 0, HP1b chromo inh -24%, JMJD2A Tudor inh -26%, CtBP-E1A blk -18 and G9a inh -22%.
Screening CNc1nc(N)c([N+](=O)[O-])c(N2CCCCCC2)n1 returned BAZ2B inh -19%, Six1-Eya2 inh -1, HP1b chromo inh 24%, JMJD2A Tudor inh -19%, CtBP-E1A blk -13 and G9a inh 8%[2.33 µM].
O=C(C[n+]1cccc2ccccc21)c1ccccc1 was read as BAZ2B inh 11%, Six1-Eya2 inh 1, HP1b chromo inh 47%, JMJD2A Tudor inh 1%[57.1 µM], CtBP-E1A blk 1 and G9a inh 45µM*.
For COc1ccc(C(=O)NCC(=O)OCC(=O)N(C)c2ccccc2)cc1 the results were BAZ2B inh -10%, Six1-Eya2 inh 0, HP1b chromo inh 20%, JMJD2A Tudor inh -2%, CtBP-E1A blk 0 and G9a inh 17%[12.7 µM].
